Screening data from PubChem BioAssay.
In the library only some 3.7% were active in any assay of this set; here they are far more common.
tim10-1 inh = inhibits growth of tim10-1 mutant yeast | inhibition, % at 20 µM | 330,000 compounds, 2.2% hits | S. cerevisiae tim10-1 ts strain growth, BacTiter-Glo, 24 h;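 active = inhibition of at least 40%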;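 note: mutant grown at 25 °C; 0% = DMSO wells with yeast and 100% = wells holding no yeast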
tim23-1 inh = inhibits growth of tim23-1 mutant yeast | S. cerevisiae tim23-1 growth, BacTiter-Glo luminescence, 24 h | inhibition, % at 20 µM | 330,000 compounds, 1.3% hits | AID 463212;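 active = growth inhibition of the mutant yeast at or above 50%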;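 note: temperature-sensitive mutant grown at 25 °C; plate controls were DMSO-treated mutant yeast for no effect and medium wells lacking yeast for full effect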
PfHsp90 yeast 2 = inhibits growth of yeast expressing Plasmodium falciparum Hsp90; S. cerevisiae expressing PfHsp90, BacTiter-Glo ATP, 48 h; yeast lacking PDR1 and PDR3 efflux regulators; inhibition, % at 9.4 µM; 310,000 compounds, 0.32% hits; AID 504621;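 active = every replicate shows inhibition above about 80%, whatever the replicate mean, limit read from the data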;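 note: 0% = DMSO neutral controls and 100% = 20 µM radicicol positive controls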
Rce1 inhib = blocks yeast Ras-converting enzyme; yeast membranes, quenched prenylated peptide cleavage fluorescence; calls only; Q03530; 290,000 compounds, 0.27% hits;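 active = fall in fluorescence gain of 50% or more versus controls, with final raw signal at or below 3038400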;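 note: plate controls were neutral control wells for no effect and wells lacking membranes for full effect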
Target sequence (Q03530 whole entry, looked up): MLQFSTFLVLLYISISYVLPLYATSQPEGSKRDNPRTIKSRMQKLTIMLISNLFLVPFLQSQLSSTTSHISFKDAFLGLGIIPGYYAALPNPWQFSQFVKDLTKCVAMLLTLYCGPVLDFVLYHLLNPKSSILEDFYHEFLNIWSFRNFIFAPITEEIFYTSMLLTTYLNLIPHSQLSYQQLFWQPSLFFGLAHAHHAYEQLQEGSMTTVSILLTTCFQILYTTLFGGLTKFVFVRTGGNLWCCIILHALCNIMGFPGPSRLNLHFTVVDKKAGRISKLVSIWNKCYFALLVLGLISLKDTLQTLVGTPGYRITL
TIM10 inh = TIM10 yeast growth inhibition | S. cerevisiae TIM10 strain growth, BacTiter-Glo luminescence, 24 h | inhibition, % at 10 µM | 330,000 compounds, 1.4% hits | AID 463195;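 active = inhibition of 40% or more at the single tested concentration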;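 note: wild-type TIM10 isogenic control strain grown at permissive 25 °C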
tim10-1 conf = confirmation of tim10-1 mutant yeast growth inhibitors. shares compounds with tim10-1 inh. S. cerevisiae tim10-1 ts strain growth, BacTiter-Glo, 24 h. AID 463213. inhibition, % at 20 µM. 7,400 compounds, 56% hits;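 active = inhibition of yeast growth at or above a set limit in either of two repeat tests at 20 µM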;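 note: tim10-1 mutant grown at permissive 25 °C to find synthetic lethal compounds; 0% = DMSO yeast wells and 100% = medium wells without yeast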
* hit, by the source's call; i = inactive; x = no result given.

SMILES	tim10-1 inh	tim23-1 inh	PfHsp90 yeast 2	Rce1 inhib	TIM10 inh	tim10-1 conf
COc1ccc2oc3cc(C)[n+]([O-])c(-c4ccc(Br)cc4)c3c2c1	42.5*	33.2	9.0	i	8.1	23.6
COc1ccc(CCNC(=O)c2cc(C)oc2C)cc1OC	-3.4	0.0	-3.7	i	-10.7	x
CCN(CC)C(=O)C1CCCN(C(=O)CCn2nnnc2CN2CCOCC2)C1 (configuration not stated)	-8.4	-6.3	-5.5	x	-0.3	x
CC1CC(C)CN(C(C)C(=O)Nc2cc(S(=O)(=O)N3CCCCC3)ccc2Cl)C1 (configuration not stated)	26.7	34.0	-13.7	x	21.8	x
O=[N+]([O-])c1ccc(NC2CCCCC2)nc1	x	x	-0.5	x	x	x
O=S(=O)(O)c1ccc(N=Nc2ccccc2)cc1	5.2	11.0	5.8	i	-5.6	x
CCn1c(SCc2ccccc2)nnc1-c1cccs1	39.1	37.1	x	i	30.7	x
CCc1c(C)[nH]c2ccc(OC)cc2c1=S	46.2*	23.9	2.2	x	16.0	35.9*
COC(=O)N1C(=O)[C@@](c2ccccc2)(C2CCCC2)N1C(=O)OC	41.9*	31.0	4.8	i	36.7	32.0*
CC1=NN(c2nc(-c3ccccc3)cs2)C(=O)C1	26.0	-39.5	-27.0	i	25.4	x
CCc1ccc(OC)c(-c2csc(N)n2)c1	16.5	4.8	x	i	4.6	x
CCOc1ccc(NC(=S)C(C#N)=C2N(C)c3ccccc3N2C)cc1	15.1	0.5	-10.3	i	-4.4	x
CCOc1ccc(N=Nc2ccc(O)c3ncccc23)cc1	4.1	36.0	38.6	i	20.8	x
COc1ccc(C2CC(c3cccs3)=NN2C(=O)CSC2=NN3CCCC(=O)N=C3S2)cc1 (configuration not stated)	41.4*	42.6	-3.5	i	23.8	22.9
O=C(c1ccc(-c2ccc(Cl)cc2)o1)N1CCN(c2ccc([N+](=O)[O-])cc2Cl)CC1	29.5	24.0	-5.0	i	19.0	x
CN(Cc1ccccc1)S(=O)(=O)c1ccc2c(c1)OCCO2	41.7*	40.7	11.8	i	36.1	23.8
CCOc1ccc(N(C)S(=O)(=O)c2cc(-c3cc(C)no3)ccc2OC)cc1	37.5	33.8	12.5	i	3.8	x
CCOc1ccccc1N/C(=N/c1nc(C)cc(C)n1)NC(=O)Nc1ccc(Cl)c(Cl)c1	1.2	22.8	x	i	4.4	x
Cc1cc(C)nc(-n2nc(C)cc2Nc2ccccc2)n1	40.7*	47.6	-13.2	i	22.3	18.9
CC(Oc1ccc(F)cc1)C(=O)Nc1nc(-c2ccccn2)cs1 (configuration not stated)	42.3*	34.1	-15.3	i	26.7	29.9
COc1cc(Br)c(Br)c(Br)c1N	2.7	13.6	-13.0	i	7.5	x
COc1ccc2c(c1OC)C(=O)N1N=C(c3ccc(Cl)cc3)CC21 (configuration not stated)	46.4*	38.8	-7.1	i	31.0	33.0*
COc1cccc2sc(Nc3nc(-c4ccccn4)cs3)nc12	52.1*	49.9	107.0*	i	12.7	34.1*
CC(C)CC(=O)c1c[nH]c(C(=O)NCc2cccs2)c1	0.7	9.7	-27.5	i	-1.0	x
COc1ccc(C(=O)/C=C/Nc2ccccn2)c(OC)c1	10.8	7.3	x	i	8.7	x
SMILES	tim10-1 inh	tim23-1 inh	PfHsp90 yeast 2	Rce1 inhib	TIM10 inh	tim10-1 conf
CC(=O)NNC(=O)c1[nH]c2ccc(Cl)cc2c1-c1ccccc1	13.2	16.0	0.3	x	20.4	x
O=C(NC1CCSc2ccccc21)c1cc(S(=O)(=O)N2CCOCC2)ccc1Cl (configuration not stated)	19.6	5.9	x	i	10.6	x
CCCCNC(=S)N1CCn2cccc2C1c1ccc(F)cc1 (configuration not stated)	43.7*	-2.3	-24.0	i	15.4	21.0
COc1ccc(-n2ncc3c(N4CCN(Cc5ccccc5)CC4)ncnc32)cc1	45.5*	25.8	29.2	i	30.1	25.5
Cc1noc(C)c1COc1ccccc1C(=O)N(C)Cc1ccc(C(C)(C)C)cc1	42.3*	49.0	x	x	17.2	19.8
Cc1noc(C)c1CNCc1ccccc1	42.1*	20.7	-0.6	i	6.0	6.8
